This is an account of results in PubChem BioAssay (NCATS).

A short description of assay [1]: Cell Viability - BJ (AID 421; calls by dose curve;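 further: potency means the concentration at half of the fitted maximal effect; cells exposed to compound for 40 hours at 37 °C before readout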). The note with it: BJ fibroblast viability, qHTS. In a few lines: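 Cytotoxicity as drop in intracellular ATP (CellTiter-Glo, 20 min RT) after 40 hr compound exposure of BJ fibroblasts at 37 °C. Titrations scaled between DMSO and 100 uM tamoxifen, Hill-fitted for AC50.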
Assay [2] can be described thus: Cell Viability - HepG2 (AID 433; calls by dose curve;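 further: potency means the concentration at half of the fitted maximal effect; potency for ATP loss meaning cytotoxicity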). The following applies: qHTS. Summed up: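 In this qHTS format, a 40 h, 37 °C compound incubation of HepG2 cells in complete medium precedes a 20 min CellTiter-Glo step at room temperature. Tamoxifen and doxorubicin serve as positive controls; Hill-equation fits yield AC50.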
(In general: qHTS replaces the single test concentration by a dilution series.)

The nature of assay [3]: Cell Viability - Renal Proximal Tubule (AID 545). Further: nearly all actives have a fitted effect of over 40% in size. The note with it: renal proximal tubule cells viability, primary cells of rat origin; activity change, negative = cytotoxicity: at 91.7 µM (top of the series). In a few lines: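 In this qHTS format, normal rat kidney-derived proximal tubule cells in complete culture medium receive compound titrations, then sit 40 hours at 37 °C before luciferase-based ATP quantitation; potency is reported as AC50 from concentration-response curves.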

Assay [4] is described as follows: Cellular Toxicity (caspase-3) Jurkat (AID 655).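 Further: cells exposed to compound for 16 h at 37 °C before reading.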 The following applies: Jurkat caspase-3 activation, luminescence; caspase-3 activation: at 92.2 µM (top of the series), DMSO = 0%, tamoxifen = 100%. Summed up:
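qHTS in human Jurkat T-cell leukemia line: 16 hr compound treatment at 37 °C, caspase-3/7 activity measured by Caspase-Glo luminescence. AC50 derived from Hill equation.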

Assay [5] is described as follows: MultiTox-Fluor Cytotoxicity Assay - LYMP1-001 - Dead Cells (AID 946). The note with it: LYMP1-001 lymphoblastoid cells, dead-cell protease fluorescence; series mostly up to 92.2 µM. Summed up:
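Cytotoxicity as increased dead-cell protease fluorescence (bis-AAF-R110, 485/520 nm), read 60 min after MultiTox-Fluor reagent. Human lymphoblastoid line exposed 16 h; Hill-fitted AC50, with DMSO as 0% and 15 uM tetraoctylammonium bromide as 100%.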

Assay [6] in a line: Cell Viability - LYMP1-002 - Assay at 16 hr (AID 948).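 Further: 0% = DMSO alone and full effect = 92 µM tetraoctylammonium bromide.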 The following applies: LYMP1-002 lymphoblastoid cell viability; series mostly up to 92.2 µM. In a few lines: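 In this qHTS, lymphoblastoid LYMP1-002 cells (human) receive compounds for 16 hr at 37 C. Viability is taken from CellTiter-Glo ATP luminescence, and AC50 derives from standard Hill fits.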
The nature of assay [7]: MultiTox-Fluor Cytotoxicity Assay - LYMP1-002 - Live Cells (AID 955).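 Further: cells exposed to compound for 16 hours; on the % scale 0 is the no-effect control and ±100 the full control effect.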 The note with it: LYMP1-002 lymphoblastoid live-cell protease fluorescence viability; series mostly up to 46.1 µM. In a few lines:
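Cytotoxicity in the human lymphoblastoid line LYMP1-002 is measured as loss of live-cell protease activity after 16 h treatment in complete culture medium. AC50 is derived from Hill-equation fits of qHTS concentration-response data.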

Assay [8] can be described thus: MultiTox-Fluor Cytotoxicity Assay - LYMP1-003 - Dead Cells (AID 961). Further: nearly all actives have a fitted effect of over 70% in size. The following applies: LYMP1-003 lymphoblastoid cells, dead-cell protease fluorescence; series mostly up to 92.2 µM. In a few lines: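 Dead-cell protease release, detected as bis-AAF-R110 fluorescence at 485/520 nm, was measured in LYMP1-003 cells after 16 h compound treatment at 37 C. AC50 values came from Hill-modeled qHTS curves normalized to DMSO (0%) and 15 uM tetraoctylammonium bromide (100%).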

A short description of assay [9]: Cell Viability - LYMP2-004 (AID 966).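 Further: plate controls were DMSO only for no effect and tetraoctylammonium bromide control for full effect; nearly all actives have a fitted effect of over 65% in size.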 The following applies: LYMP2-004 lymphoblastoid cell viability, qHTS; series mostly up to 92.2 µM. In a few lines:
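Acute toxicity is scored as a concentration-dependent drop in intracellular ATP, quantified by luciferase luminescence, in human lymphoblastoid cells exposed to compound for 24 hr. AC50 derives from Hill-equation modelling.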

A short description of assay [10]: Cell Viability - LYMP2-011 (AID 969).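 Further: 0% = DMSO only and full inhibition = 92 µM tetraoctylammonium bromide; nearly all actives have a fitted effect of over 60% in size.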 The note with it: LYMP2-011 lymphoblastoid cells viability; series mostly up to 92.2 µM. In a few lines:
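Acute toxicity is scored as a concentration-dependent drop in intracellular ATP of a human lymphoblastoid line after 24 hr treatment. Values are AC50s modeled with the Hill equation.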

The nature of assay [11]: Cell Viability - LYMP2-017 (AID 972).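 Further: cells exposed to compound for 24 hours at 37 °C; nearly all actives have a fitted effect of over 55% in size.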 Further: potency means the concentration at half of the fitted maximal effect. On activity change, negative = cytotoxicity: on the % scale 0 is the no-effect control and ±100 the full control effect. The following applies: LYMP2-017 lymphoblastoid cell viability; series mostly up to 92.2 µM. Summed up:
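Steps: plate 2500 lymphoblastoid cells per well; incubate 5 hr at 37 C; add compound across a concentration series and incubate 24 hr at 37 C; add CellTiter-Glo and read luminescence after 30 min at room temperature; fit Hill curves for AC50.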

Assay [12] in a line: Cell Viability - LYMP2-007 (AID 979).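 Further: cells exposed to compound for 24 h before reading; nearly all actives have a fitted effect of over 60% in size.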 Further: potency means the concentration at half of the fitted maximal effect.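 On activity change, negative = cytotoxicity: 0% = DMSO only and the negative end = 92 µM tetraoctylammonium bromide.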 The following applies: LYMP2-007 lymphoblastoid cell viability; series mostly up to 92.2 µM. Summed up: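 Acute toxicity is scored as a concentration-dependent fall in intracellular ATP in human lymphoblastoid cells treated 24 hr at 37 C, measured by luciferase luminescence; Hill-equation modelling yields AC50.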
Assay [13] in a line: Cell Viability - LYMP2-014 (AID 983).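 Further: cells exposed to compound for 24 h at 37 °C; plate controls were DMSO only for no effect and 92 µM tetraoctylammonium bromide for full effect; nearly all actives have a fitted effect of over 50% in size.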 The following applies: LYMP2-014 lymphoblastoid cells, viability qHTS; series mostly up to 92.2 µM. Summed up:
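Decrease in intracellular ATP after 24 hr treatment at 37 C, measured by luciferase luminescence, indicated cytotoxicity. Concentration-response data were fitted with the standard Hill equation to give AC50.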

The nature of assay [14]: Cell Viability - LYMP2-016 (AID 984).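 Further: cells exposed to compound for 24 hours at 37 °C; on the % scale 0 is the no-effect control and ±100 the full control effect; nearly all actives have a fitted effect of over 55% in size.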 The following applies: LYMP2-016 lymphoblastoid cell viability, qHTS; series mostly up to 92.2 µM. Summed up:
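Concentration-dependent ATP depletion measured in LYMP2-016 lymphoblastoid cells, 24 h, 37 C; luciferase-based luminescent detection; Hill-equation AC50.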

A short description of assay [15]: Cell Viability - LYMP2-018 (AID 985).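 Further: compound exposure lasted 24 hr at 37 °C; plate controls were DMSO only for no effect and tetraoctylammonium bromide at 92 µM for full effect; nearly all actives have a fitted effect of over 50% in size.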 The following applies: LYMP2-018 lymphoblastoid cells, viability (qHTS); series mostly up to 92.2 µM. Summed up: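 Acute cytotoxicity is scored as a concentration-dependent drop in intracellular ATP after 24 hr exposure of the lymphoblastoid line in complete culture medium, measured by luciferase luminescence. Potency is expressed as AC50 from Hill modelling.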

Assay [16] is described as follows: Cell Viability - LYMP2-020 (AID 986).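 Further: cells exposed to compound for 24 h at 37 °C; nearly all actives have a fitted effect of over 55% in size.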 Further: potency means the concentration at half of the fitted maximal effect. The following applies: series mostly up to 92.2 µM. In a few lines: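 Acute cytotoxicity in a human lymphoblastoid line is scored as a concentration-dependent fall in cellular ATP after 24 hr at 37 C in complete medium. The positive control is tetraoctylammonium bromide, and potency is given as Hill-fit AC50.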
A short description of assay [17]: Cell Viability - LYMP2-022 (AID 987). Further: nearly all actives have a fitted effect of over 55% in size. Further: potency means the concentration at half of the fitted maximal effect. The following applies: LYMP2-022 lymphoblastoid cell viability; series mostly up to 92.2 µM. Summed up:
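Acute toxicity in a human lymphoblastoid line is scored as decreased intracellular ATP after 24 hr compound treatment at 37 C. ATP is measured by CellTiter-Glo luminescence; curves are fitted with the Hill equation to give AC50.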

Assay [18] in a line: Cell Viability - LYMP1-002 - Assay at 24 hr (AID 993). Further: on the % scale 0 is the no-effect control and ±100 the full control effect. The following applies: LYMP1-002 lymphoblastoid cells viability; series mostly up to 92.2 µM. Summed up: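 qHTS, LYMP1-002 lymphoblastoid, 24 h cpd, 37 C, CellTiter-Glo ATP luminescence; AC50 via Hill eq.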
The target of assay [19] is Nuclear receptor subfamily 1 group I member 2 (Rattus norvegicus) (UniProt Q9R1A7). The experiment in a line: qHTS assay for small molecule activators of the rat pregnane X receptor (rPXR) signaling pathway (AID 651751; call rule not given here; further: 0% is about no effect). The following applies: rPXR reporter cells, luciferase (One-Glo), 24 h.
Sequence of Nuclear receptor subfamily 1 group I member 2 (Rattus norvegicus) (Q9R1A7 whole entry, looked up): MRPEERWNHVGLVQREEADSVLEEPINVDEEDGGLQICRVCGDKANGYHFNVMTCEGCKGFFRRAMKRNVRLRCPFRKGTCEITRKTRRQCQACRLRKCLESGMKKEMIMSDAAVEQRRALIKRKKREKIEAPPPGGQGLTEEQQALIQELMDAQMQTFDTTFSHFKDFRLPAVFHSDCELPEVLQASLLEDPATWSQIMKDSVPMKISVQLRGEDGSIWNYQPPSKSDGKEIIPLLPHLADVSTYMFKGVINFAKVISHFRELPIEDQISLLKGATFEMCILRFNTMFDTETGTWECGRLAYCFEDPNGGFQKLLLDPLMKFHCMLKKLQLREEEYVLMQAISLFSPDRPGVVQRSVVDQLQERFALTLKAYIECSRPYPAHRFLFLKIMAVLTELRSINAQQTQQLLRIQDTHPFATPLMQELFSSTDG
The nature of assay [20]: qHTS assay for environmental chemicals that activate the Aryl hydrocarbon Receptor (AhR) signaling pathway (AID 651777). Further: nearly all actives have a fitted effect of over 15% in size. Further: potency means the concentration at half of the fitted maximal effect. On activation: % of control where 0% means no effect. The note with it: 1A2-DRE human hepatoma cells, luciferase, 24 h; activation: stronger effect = higher value. In a few lines:
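Quantitative HTS in stably transfected human liver-derived cells whose luciferase gene sits downstream of the CYP1A2 promoter and dioxin response element. After 24 hr exposure at 37 C, One-Glo luminescence was measured.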

“And” between values parts separate entries of the source, which are not always exact repeats. Equal entries are not always repeated. A number with no mark means an inactive call. Results filed as inconclusive are left out. The source made the active and inactive calls. Unless noted, the call rests on the fitted dose curve; in most records, active means well fitted curve in the direction sought with a large enough effect; inconclusive means small, poorly fitted or top-dose-only effect, or another doubt; inactive means no such curve, though single readings can be large; an effect the other way counts as inactive or inconclusive. Where only a bound is given, the exact number is not on record here.

Take `O=C(Cl)c1ccc([N+](=O)[O-])cc1`: the Potency in assay [1] and in assay [2] was above 92 µM throughout. The Potency result in [3], in [4], in [5], in [6], in [8] and in assay [9] was “inactive” each time. Besides, the Potency result in assay [10], in assay [11], in assay [12], in [13], in [14] and in assay [15] was “inactive” in each case. For the same compound, the Potency result in [16], in assay [17] and in [18] was “inactive” throughout. In assay [7], the compound was classed as inactive. Besides, the max response in [19] was -6.29%.
`O=[N+]([O-])c1cc(N(CCO)CCO)ccc1NCCO`: the Potency entry in [4], in assay [5], in assay [8], in assay [10], in [12] and in [13] was “inactive” each time. Moreover, the Potency entry in [14], in assay [15], in assay [16] and in assay [17] was “inactive” in each case. In addition, in assay [7], the compound was called inactive. Moreover, the activation in assay [20] was -2.68% and -1.58%. Also, the max response in assay [19] was -6.76% and -5.03%.
`Cc1ccc(O)c(N)c1`: the Potency was above 92 µM in [1]; above 92 µM in [2]; 50.1 µM (active) in assay [11]; 50.1 µM (active) in [12]; 50.1 µM (active) in [16]; 39.8 µM (active) in assay [17]. In assay [20], the Potency was 50.1 µM (active). Moreover, the Potency result in assay [3], in assay [4], in assay [5], in [6], in assay [8] and in assay [18] was “inactive” each time. Besides, the outcome in assay [7] was inactive. Further, the max response in assay [19] is 12.1%.
On to `Nc1ccc(-c2ccc(N)c(O)c2)cc1O`, for which the Potency in [1] and in assay [2] was above 92 µM each time. Besides, the Potency result in assay [3], in [5], in assay [6], in assay [8], in assay [13] and in assay [14] was “inactive” in each case. For the same compound, the Potency entry in assay [16] and in [18] was “inactive” each time. For the same compound, the compound was called inactive in assay [7]. Further, in assay [20], the activation is -0.254%. Moreover, the max response in assay [19] was -1.46%.
As to `Cc1cc2nc(N)sc2cc1C`, the Potency in assay [1] is above 92 µM. Also, the Potency result in [4], in [5], in [6], in assay [8], in assay [9] and in assay [10] was “inactive” in each case. Besides, the Potency entry in assay [11], in assay [12], in [13], in [14], in [15] and in [16] was “inactive” each time. Further, the Potency result in assay [17] and in assay [18] was “inactive” each time. The compound was called inactive in [7].
